According to PMC11062922 (Nature Chemical Biology, 2023):
Read-outs that look alike come from different tables or passages of the source.

Key:
Design in all cases: species or system human, MV4-11 + K-562 + COLO205 + SK-N-BE2 + OVCAR-8
CSNK1G1 = details: read-out: apparent Kd, n = 1
MAP2K5 = details: read-out: apparent Kd, n = 1
MAPK1 = details: read-out: apparent Kd, compound concentrations: 100 nM and 1000 nM (sheet 'Samples'), n = 1
RPS6KA5 = details: read-out: apparent Kd, n = 1
SYK = details: read-out: apparent Kd, n = 1
PRKX;PRKY = details: read-out: apparent Kd, n = 1
MAPK11 = details: read-out: apparent Kd, n = 1
IRAK1 = details: read-out: apparent Kd; compound concentrations:100 nM and 1000 nM (sheet 'Samples'); n = 1
TAOK1 = details: read-out: apparent Kd, n = 1
TBK1 = details: read-out: apparent Kd; compound concentrations:100 nM and 1000 nM (sheet 'Samples'); n = 1
MERTK = details: read-out: apparent Kd, compound concentrations: 100 nM and 1000 nM (sheet 'Samples'), n = 1
PIM1 = details: read-out: apparent Kd, n = 1
PRKCI = details: read-out: apparent Kd, n = 1
NQO1 = details: read-out: apparent Kd, n = 1
CAMK2D = details: read-out: apparent Kd, compound concentrations: 100 nM and 1000 nM (sheet 'Samples'), n = 1
NTRK1 = details: read-out: apparent Kd, n = 1
STRADA = details: read-out: apparent Kd, n = 1
[1] = compound concentrations:100 nM and 1000 nM (sheet 'Samples')

## O=C(O)C(F)(F)F.O=c1[nH]ccc2nc(N[C@@H]3CCNC3)nc(Nc3ccc4c(c3)S(=O)(=O)CC4)c12 [GSK2181306A]
CSNK1G1; compound concentrations: 100 nM and 1000 nM (sheet 'Samples'), CATDS: 8.6672996654843307E-3
  potency estimated from few doses: 1380 nM
MAP2K5; compound concentrations: 100 nM and 1000 nM (sheet 'Samples'), CATDS: 1.2089918500056101E-2
  potency estimated from few doses: 509 nM
MAPK1; CATDS: 9.4433771330179501E-3
  potency estimated from few doses: 1020 nM
RPS6KA5; compound concentrations: 100 nM and 1000 nM (sheet 'Samples'), CATDS: 8.4236521656491804E-3
  potency estimated from few doses: 1550 nM
SYK; compound concentrations: 100 nM and 1000 nM (sheet 'Samples'), CATDS: 8.7741915408421998E-3
  potency estimated from few doses: 1320 nM

## CC(C)Nc1cc(-c2ccc3c(N)n[nH]c3c2)nc(N)n1 [GSK2221681A]
PRKX;PRKY; [1]
  potency estimated from few doses: 1270 nM

## Cc1ccccc1-n1ncc(C(=O)c2ccccc2)c1N [RO1151248-000]
MAPK11; compound concentrations: 100 nM and 1000 nM (sheet 'Samples'), CATDS: 3.0870042087065699E-2
  potency estimated from few doses: 552 nM

## CC(C)Oc1ccc2c(-c3ccnc(Nc4ccc(N5CCN(C)CC5)cc4)n3)cnn2n1 [GW696155X]
IRAK1
  potency estimated from few doses: 769 nM
TAOK1; [1]
  potency estimated from few doses: 1580 nM
TBK1
  potency estimated from few doses: 621 nM

## O=C(O)C(F)(F)F.O=C(O)C(F)(F)F.O=c1[nH]ccc2nc(N[C@@H]3CCCNC3)nc(Nc3ccc(S(=O)(=O)N4CCOCC4)cc3)c12.O=c1[nH]ccc2nc(N[C@@H]3CCCNC3)nc(Nc3ccc(S(=O)(=O)N4CCOCC4)cc3)c12 [GSK2177277A]
CSNK1G1; compound concentrations: 100 nM and 1000 nM (sheet 'Samples'), CATDS: 7.1909422101758503E-3
  potency estimated from few doses: 882 nM
MAP2K5; compound concentrations: 100 nM and 1000 nM (sheet 'Samples'), CATDS: 1.4569473169207601E-2
  potency estimated from few doses: 103 nM
MERTK; CATDS: 1.1592861489919001E-2
  potency estimated from few doses: 181 nM
TAOK1; compound concentrations: 100 nM and 1000 nM (sheet 'Samples'), CATDS: 1.8448588679872001E-2
  potency estimated from few doses: 61.9 nM

## NC(=O)c1cc(-c2ccccc2)cc2c(C3CCNCC3)c[nH]c12 [GSK301362A]
TAOK1; [1]
  potency estimated from few doses: 1500 nM

## CCn1c(-c2cccnc2O)nc2cnccc21 [SB-736715]
CSNK1G1; compound concentrations: 100 nM and 1000 nM (sheet 'Samples'), CATDS: 1.6371117072737501E-2
  potency estimated from few doses: 1080 nM
MAPK11; compound concentrations: 100 nM and 1000 nM (sheet 'Samples'), CATDS: 1.30714391114645E-2
  potency estimated from few doses: 1760 nM
PIM1; compound concentrations: 100 nM and 1000 nM (sheet 'Samples'), CATDS: 1.79844140695006E-2
  potency estimated from few doses: 909 nM
PRKCI; compound concentrations: 100 nM and 1000 nM (sheet 'Samples'), CATDS: 1.2421041550088101E-2
  potency estimated from few doses: 2000 nM
SYK; compound concentrations: 100 nM and 1000 nM (sheet 'Samples'), CATDS: 1.27185371688364E-2
  potency estimated from few doses: 1880 nM

## CS(=O)(=O)CCn1c(=O)c(Oc2ccc(F)cc2F)cc2cnc(NC3CCOCC3)nc21 [RO5027956-000]
MAPK11; [1]
  potency estimated from few doses: 1730 nM

## CCn1c(-c2nonc2N)nc2c(C#CC(C)(C)O)nc(O[C@@H](CN)c3ccccc3)cc21.O=C(O)C(F)(F)F [GSK1007102B]
PRKX;PRKY; [1]
  potency estimated from few doses: 83.5 nM

## c1cnn2ncc(-c3ccnc(Nc4ccc5c(c4)OCCO5)n3)c2c1 [GW806290X]
NQO1; compound concentrations: 100 nM and 1000 nM (sheet 'Samples'), CATDS: 2.4144843754049801E-2
  potency estimated from few doses: 1040 nM

## CNCc1ccc(-c2cc(-c3nc(-c4ccc(S(=O)(=O)C(C)C)cc4)cnc3N)on2)cc1 [VE-822]
NQO1; [1]
  potency estimated from few doses: 1090 nM

## COc1cc[nH]c1/C=C1\C(=O)Nc2ccc(F)c(C#CC3(O)CCNCC3)c21.Cl [RO0282986-001]
CAMK2D; CATDS: 2.4491980048065101E-2
  potency estimated from few doses: 142 nM
NTRK1; compound concentrations: 100 nM and 1000 nM (sheet 'Samples'), CATDS: 9.7350807133640294E-3
  potency estimated from few doses: 1470 nM
STRADA; compound concentrations: 100 nM and 1000 nM (sheet 'Samples'), CATDS: 9.4665319729240003E-3
  potency estimated from few doses: 1660 nM

## O=C(O)C(F)(F)F.O=c1[nH]ccc2nc(N[C@@H]3CCNC3)nc(Nc3cc(Cl)cc(Cl)c3)c12 [GSK2188764A]
MAP2K5; [1]
  potency estimated from few doses: 207 nM

## CN(C)CC(O)COc1ccc(Nc2nccc(-c3cnn4nc(N5CCOCC5)ccc34)n2)cc1 (stereo not drawn) [GW767488X]
IRAK1
  potency estimated from few doses: 80 nM

## CCN(CC)Cc1ccc(Nc2nccc(-c3cnn4ncccc34)n2)cc1 [GW780056X]
CAMK2D; CATDS: 2.8805291945328802E-2
  potency estimated from few doses: 472 nM
NTRK1; compound concentrations: 100 nM and 1000 nM (sheet 'Samples'), CATDS: 2.09044703121741E-2
  potency estimated from few doses: 1140 nM

## Cl.Cl.NC(CNC(=O)c1cc(Br)c(-c2ccnc3[nH]ccc23)s1)c1ccccc1.NC(CNC(=O)c1cc(Br)c(-c2ccnc3[nH]ccc23)s1)c1ccccc1 (stereo not drawn) [GSK1322949A]
NTRK1; compound concentrations: 100 nM and 1000 nM (sheet 'Samples'), CATDS: 2.41440168152992E-2
  potency estimated from few doses: 2140 nM
PRKCI; compound concentrations: 100 nM and 1000 nM (sheet 'Samples'), CATDS: 2.43099453780894E-2
  potency estimated from few doses: 2100 nM

## CNc1cc(-c2ccc3c(N)n[nH]c3c2)nc(N)n1 [GSK2224810A]
CSNK1G1; [1]
  potency estimated from few doses: 2200 nM
NQO1; [1]
  potency estimated from few doses: 1440 nM

## CCn1c(-c2nonc2N)nc2cncc(C(=O)N3CC[C@H](N)C3)c21.Cl [SB-772077-B]
PIM1; [1]
  potency estimated from few doses: 30.8 nM
PRKCI; [1]
  potency estimated from few doses: 606 nM
RPS6KA5; [1]
  potency estimated from few doses: 48.3 nM

## Cl.Cl.NC[C@H](CC1CCCCC1)NC(=O)c1ccc(-c2ccnc3[nH]ccc23)s1.NC[C@H](CC1CCCCC1)NC(=O)c1ccc(-c2ccnc3[nH]ccc23)s1 [GSK1581428A]
RPS6KA5; [1]
  potency estimated from few doses: 1340 nM

## CCC(CC)(CC)n1cnc2c(N)ncnc21 [SKF-97620]
MAPK1; CATDS: 2.7105315036477701E-2
  potency estimated from few doses: 1350 nM
STRADA; compound concentrations: 100 nM and 1000 nM (sheet 'Samples'), CATDS: 2.3464375070220901E-2
  potency estimated from few doses: 2220 nM

## Cc1cc(NC(=O)c2cccc(NC(=O)/C=C/CN(C)C)c2)ccc1Nc1nccc(-c2cccnc2)n1 [JNK-IN-7]
IRAK1
  potency estimated from few doses: 111 nM

## Nc1nccc(-c2ccc3c(N)n[nH]c3c2)n1 [GSK1034945A]
PRKCI; [1]
  potency estimated from few doses: 1240 nM

## CCn1c(-c2nonc2N)nc2cncc(Br)c21 [SB-738004]
PRKCI; [1]
  potency estimated from few doses: 483 nM

## Cn1cc(C2=C(c3c(S(C)=O)n(C)c4ccccc34)C(=O)NC2=O)c2ccccc21 (stereo not drawn) [RO0317379-000]
MERTK; CATDS: 0.152685994301652
  potency estimated from few doses: 590 nM

## Cc1occc1-c1nc(N)c(OC[C@@H](N)Cc2c[nH]c3ccccc23)cc1-c1cc2c(C)n[nH]c2cn1 [GSK1660450B]
CSNK1G1; [1]
  potency estimated from few doses: 1340 nM
PIM1; [1]
  potency estimated from few doses: 92.7 nM
TAOK1; [1]
  potency estimated from few doses: 12 nM

## Nc1nc(-c2ccc3c(N)n[nH]c3c2)cc(N2CCCC(NC(=O)c3ccccc3)C2)n1 (stereo not drawn) [GSK2286775B]
NQO1; [1]
  potency estimated from few doses: 1370 nM
TBK1
  potency estimated from few doses: 342 nM

## COc1cc[nH]c1/C=C1\C(=O)Nc2ccc(F)c(C#C[C@@H](O)[C@@H](N)[C@@H](C)O)c21 [RO0283120-000]
NTRK1; [1]
  potency estimated from few doses: 1430 nM
STRADA; [1]
  potency estimated from few doses: 2010 nM

## CN[C@H](C#Cc1c(F)ccc2c1/C(=C/c1[nH]ccc1OC)C(=O)N2)CO.Cl [RO0283049-001]
NTRK1; compound concentrations: 100 nM and 1000 nM (sheet 'Samples'), CATDS: 2.3877325037377599E-2
  potency estimated from few doses: 949 nM

## O=C1N=C(NCCc2ccccc2Cl)S/C1=C\c1ccc2ncccc2c1 [RO4498484-000]
PRKX;PRKY; compound concentrations: 100 nM and 1000 nM (sheet 'Samples'), CATDS: 5.9384973682941697E-2
  potency estimated from few doses: 1830 nM

## O=C(Nc1n[nH]c2nc(-c3ccccc3O)ccc12)C1CC1 [SB-711880]
SYK; [1]
  potency estimated from few doses: 1760 nM

## COc1cc[nH]c1/C=C1\C(=O)Nc2ccc([N+](=O)[O-])c(N3CC[C@@H](O)C3)c21 [RO0504985-000]
NTRK1; compound concentrations: 100 nM and 1000 nM (sheet 'Samples'), CATDS: 3.6845933962960403E-2
  potency estimated from few doses: 886 nM

## Cl.Cl.NCC(NC(=O)c1cc(-c2ccnc3[nH]ccc23)cs1)c1ccccc1.NCC(NC(=O)c1cc(-c2ccnc3[nH]ccc23)cs1)c1ccccc1 (stereo not drawn) [GSK1229959A]
RPS6KA5; compound concentrations: 100 nM and 1000 nM (sheet 'Samples'), CATDS: 1.83168013487864E-2
  potency estimated from few doses: 1240 nM
